Data on 88 compounds can be found in PubChem BioAssay AID463173 (ICCB-Longwood Screening Facility, Harvard Medical School, 2010).

Molecules are shown by their SMILES. Hit rate of the full screen: of about 52,000 compounds, about 1,700 (3.3%) were called active. The sample holds actives, similar compounds and a random draw of the others, so the mix is not that of the screen. Values without a mark were called inactive. Cut-off read from the data, not from the text of the source: active = survival mostly below about 52% (no sharp cut-off); inactive = mostly above about 56%.

The experiment deals with Wild type. Kind of experiment: S. aureus survival, RN4220 and DeltatarO strains – OD600, teichoic acid synthesis inhibitors, primary screen (AID 463173). As to conditions: S. aureus RN4220 wild type/DeltatarO growth, OD600, 18 h, stronger effect = lower value, screened at 18.75 µg/mL (by protocol).
With `Cc1ccc(-n2ncc3c(N4CCC(Cc5ccccc5)CC4)ncnc32)cc1`, the survival was 70%.

Take `COc1cc(Cn2c(=O)sc3ccccc32)ccc1OCCC(C)C`: the survival was -4% (active).

On to `CCOC(=O)c1ccc(N2C(=O)c3n[nH]c(C)c3C2c2ccc(CC)cc2)cc1` (stereo not drawn), for which the survival was 82%.

`CCOc1ccc(-c2csc(/C(C#N)=C/c3ccc(Br)cc3)n2)cc1`: the survival is 71%.

In the case of `Cc1cc(SCC(=O)Nc2nsc(-c3ccc(C(C)(C)C)cc3)n2)nc2ccccc12`, the survival is 7% (active).

With `Cc1ccc(C)c(Cn2nc(C)n3c(cc4cc(C)ccc43)c2=O)c1`, the survival was 79%.

For the compound `CN1CCN(CCCNC(=O)c2cnn(-c3ccc(F)cc3)c2-n2cccc2)CC1`, the survival was 84%.

On to `Cc1ccc2nc(/C(C#N)=C/c3ccccc3F)[nH]c2c1`, for which the survival is 46%.

With `Cc1cc(Sc2ccc(Cl)cc2)nc2ccccc12`, the survival was 50%.

As for `Cc1ccc(C(=O)CSc2nnc(-c3ccccc3)n2-c2ccccc2)cc1`, the survival is 79%.

As for `O=C(Nc1ccc(OC(F)(F)F)cc1)c1cc(-c2ccc(Cl)cc2)on1`, the survival is 105%.

As to `O=C(NCc1ccc(Cl)cc1)c1cc2ccc3cccnc3c2[nH]1`, the survival is 49%.

Regarding `CCc1cccc(NC(=O)CSc2ncc3c(n2)-c2ccc(Cl)cc2N(Cc2ccccc2)S3(=O)=O)c1`, the survival was 101%.

Turning to `Cc1ccc(C2Nc3ccccc3-n3c(-c4ccccc4)c4c(=O)n(C)c(=O)n(C)c4c32)o1` (stereo not drawn), the survival is 74%.

With `Cc1cccc(-c2nc(CCNC(=O)Cc3ccc(F)cc3)cs2)c1`, the survival is 14% (active).

Turning to `COc1ccc(C(=O)N2c3ccccc3C(C)(c3ccc(Cl)cc3)CC2(C)C)cc1` (stereo not drawn), the survival is 6% (active).

For `Cc1ccc2nc(-c3ccccc3F)c(Nc3ccc(Cl)cc3)n2c1`, the survival was 11% (active).

For `CCCCN(CC)C(=O)CSc1nc2n[nH]c(C)c2c(=N)n1-c1cccc(C)c1`, the survival is 78%.

Regarding `COc1cc2[nH]c(=O)n(CCCC(=O)N(C)Cc3ccccc3)c(=O)c2cc1OC`, the survival was 68%.

`CCOc1cc(C2c3c(-c4ccccc4O)n[nH]c3C(=O)N2Cc2cccnc2)ccc1O` (stereo not drawn): the survival was 89%.

In the case of `CCOc1ccccc1NC(=O)CN1C=NS(=O)(=O)c2ccccc21`, the survival is 59%.

Turning to `CC1CCN(C(=O)Cn2ncc3c4ccccc4n(Cc4ccc(Cl)cc4)c3c2=O)CC1`, the survival was 95%.

Take `Fc1ccccc1Nc1ncnc2c1nc1n2CCCCC1`: the survival is 74%.

`O=C(CSc1nc2c([nH]c3ccccc32)c(=O)n1-c1ccccc1)N1CCCCC1`: the survival is 69%.

As for `CC1CCCN(S(=O)(=O)c2ccc(S(=O)(=O)N(Cc3cccs3)Cc3cccs3)cc2)C1` (stereo not drawn), the survival is 112%.

In the case of `COc1cccc(N2CC(NC(=O)C(c3ccccc3)c3ccccc3)CC2=O)c1` (stereo not drawn), the survival is 65%.

As for `Cc1ccccc1NC(=O)c1c(NC(=O)c2ccco2)sc2c1CCC(C(C)(C)C)C2` (stereo not drawn), the survival is 75%.

For the compound `CCCOc1ccc(CNC(=O)Cn2cc3c(n2)-c2c(oc(C(=O)N4CCOCC4)c2C)CC3)cc1`, the survival was 96%.

Regarding `Cc1c(CCC(=O)N2CCCCC2)c(=O)oc2cc3occ(C(C)(C)C)c3cc12`, the survival is 74%.

For the compound `O=C(NCc1ccccc1Br)c1ccc(-n2cnc3cccnc32)cc1`, the survival is 152%.

Turning to `CC(=O)c1cc(-c2ccccc2)n(CCC(=O)Nc2ccc(C)cc2C)c1C`, the survival was 85%.

As for `O=S(=O)(c1ccccc1)c1nnn2c1nc(NCc1ccc(Cl)cc1)c1sccc12`, the survival is 88%.

For `COc1cccc2sc(N3CCN(C(=O)CCS(=O)(=O)c4ccc(F)cc4)CC3)nc12`, the survival was 87%.

As to `CCOCCc1nn2c(=O)cc(COC(=O)C(CC)c3ccccc3)nc2s1` (stereo not drawn), the survival was 14% (active).

With `Cc1cccc(CN2C(=O)CC(c3ccc(Cl)cc3)c3c(C)nn(-c4nc(C)cc(C)n4)c32)c1` (stereo not drawn), the survival was 76%.

Regarding `O=C(NCc1cccs1)c1nn(-c2ccccc2Cl)nc1CO`, the survival was 116%.

For the compound `CN(C)c1ncnc(Cl)c1N`, the survival is 101%.

On to `COc1cccc(C(=O)c2sc(Nc3ccc(F)c(Cl)c3)nc2N)c1`, for which the survival was 65%.

For `CCn1c(N2CCN(C(=O)Nc3ccc(Cl)c(C(F)(F)F)c3)CC2)nc2ccccc21`, the survival was 0% (active).

For `CCOc1ccc(C2Nc3c(C)cccc3-c3cc(C)nn32)cc1` (stereo not drawn), the survival is -14% (active).

On to `CCc1ccc(NCc2cc3ccc(OC)cc3n(CC(=O)Nc3ccccc3C)c2=O)cc1`, for which the survival is 84%.

Regarding `Cc1nc2c(-c3ccc(F)cc3)c(C)nn2c(C)c1CCC(=O)NCc1ccc(Cl)cc1`, the survival was 91%.

For the compound `CCOCCc1nn2c(=O)cc(COC(=O)c3ccc(NC(=O)c4cccs4)cc3)nc2s1`, the survival was 118%.

With `COc1ccccc1N1CCN(C(=O)c2cnn(-c3ccc(C)c(C)c3)c2C2CCN(C(=O)OC(C)(C)C)CC2)CC1`, the survival is 99%.

With `CCCn1cc(S(=O)(=O)c2ccc(OC)cc2)c(=O)c2cc(F)c(N3CCCC(C)C3)cc21` (stereo not drawn), the survival is 71%.

Regarding `Cc1ccc(Cl)cc1N1CCN(C(=O)C2CCN(Cc3nc(-c4cccc(Cl)c4)oc3C)CC2)CC1`, the survival is -4% (active).

For `COc1cc2ccccc2cc1C(=O)Nc1cc(-c2nc3ccccc3o2)ccc1C`, the survival is 126%.

For `CCCOC(=O)c1ccc(Cn2nnc3sc4c(c3c2=O)CCC(C)C4)cc1` (stereo not drawn), the survival is 77%.

Consider `O=C(CSc1ccc2nnc(CCNS(=O)(=O)c3ccccc3)n2n1)Nc1ccccc1C(F)(F)F`, for which the survival is 107%.

On to `COc1ccc(NC(=O)CSc2nc3ccccc3nc2N2CCOCC2)c(OC)c1`, for which the survival is 65%.

`COc1cccc2sc(N(Cc3cccnc3)C(=O)Cc3ccccc3)nc12`: the survival is 89%.

On to `Cc1cccc(N2C(=O)C(CC(=O)Nc3cccc(F)c3)N(Cc3cccs3)C2=O)c1` (stereo not drawn), for which the survival is 0% (active).

`COc1ccccc1-c1nc(S(=O)(=O)c2ccc(Cl)cc2)c(N2CCCCCC2)o1`: the survival was 70%.

`Cc1ccc(-c2c(C(=O)NCc3ccc(F)cc3)oc(=O)c3ccccc23)cc1`: the survival was 76%.

As to `COc1ccc(OCC(=O)OCc2cc(=O)n3cc(C)sc3n2)cc1`, the survival is 1% (active).

Turning to `Cc1nc(S(=O)(=O)N2CCN(c3ccccc3F)CC2)cn1C`, the survival was 121%.

For the compound `Cc1cccc(Cn2c(-c3cccc(Br)c3)nc3ccccc32)c1`, the survival is 124%.

As to `COc1ccc(-c2cc(C(F)(F)F)nc(SCC(=O)N(C)Cc3ccccc3)n2)cc1OC`, the survival was 45%.

Regarding `Cc1cccc(OCCCCn2c(C3CC(=O)N(c4ccc(C)cc4C)C3)nc3ccccc32)c1` (stereo not drawn), the survival is 18%.

For `Fc1ccc(CNc2nc(-c3ccccc3)cc(C(F)(F)F)n2)cc1`, the survival was -3% (active).

Turning to `CCc1ccc(-n2nc3ccc(NC(=O)COc4ccc(OC)cc4)cc3n2)cc1`, the survival is 95%.

For the compound `CCn1c(=O)c2cc(C(=O)N(CCN(C)C)Cc3ccccc3)sc2c2ccccc21`, the survival was 75%.

Turning to `CC(CCc1ccccc1)NC(=O)CSc1n[nH]c(-c2ccccc2)n1` (stereo not drawn), the survival was 71%.

In the case of `Cc1cccc(Cn2cccc2CNS(=O)(=O)c2ccccc2F)c1`, the survival is -4% (active).

With `O=C(NCCc1ccccc1)c1ccc2c(c1)N(Cc1ccc(F)cc1Cl)C(=O)CS2`, the survival is 67%.

As to `CCOc1ccc(OCC)c(NC(=O)c2cnc3c(-c4ccccc4)c(C)nn3c2C)c1`, the survival was 63%.

Consider `O=C(Nc1ccc(C(=O)N2CCN(c3ccc(F)cc3)CC2)cc1)c1nsc2ccccc12`, for which the survival is 55%.

In the case of `O=C(CSc1nccn1Cc1ccc(F)cc1)Nc1nc2ccccc2s1`, the survival was 82%.

Turning to `COC(=O)c1ccc(NC(=O)C(=O)NCC(c2cccnc2)N2CCc3ccccc32)cc1` (stereo not drawn), the survival was 47%.

`COc1ccc(C(=O)NCC(c2ccc3c(c2)OCO3)N2CCN(C)CC2)cc1` (stereo not drawn): the survival was 60%.

Consider `CC(C)Cn1c(=O)c2ccccc2n2c(CCC(=O)NCc3ccc(Cl)cc3)nnc12`, for which the survival is 92%.

As for `CC(=O)c1ccc(NC(=O)Cn2cc3c(n2)CCCC3)cc1`, the survival was 82%.

As to `CCOC(=O)c1cnc(N2CCN(c3ccc(C)cc3C)CC2)c2ccccc12`, the survival was 112%.

Turning to `Cc1cccc(OCCCn2c(CCNC(=O)C3CCCCC3)nc3ccccc32)c1`, the survival was 34%.

Regarding `CC1CCN(S(=O)(=O)c2ccc3c(ccc(=O)n3CC(=O)NCc3ccc(Cl)cc3)c2)CC1`, the survival is 59%.

For the compound `Cc1cccc(-c2nc(CCNC(=O)c3ccco3)cs2)c1`, the survival was -6% (active).

For `Cc1ccc(C2=NN(CC(=O)NCCN(CC(C)C)CC(C)C)C(=O)CC2)cc1`, the survival is 129%.

Consider `COc1ccc(-n2ccnc(NCc3ccc(C)cc3)c2=O)cc1OC`, for which the survival is 87%.

With `CN(C)c1ccc(CNC(=O)c2cc3cc(S(=O)(=O)N4CCCCC4)ccc3n2C)cc1`, the survival was 0% (active).

As for `CCOc1ccc(C(=O)NCCS(=O)(=O)N2CCN(c3ccccc3F)CC2)cc1OCC`, the survival is 102%.

Turning to `COc1ccc(-c2cc(C(F)(F)F)nc(SCC(=O)NCCc3ccc(OC)c(OC)c3)n2)cc1`, the survival is 70%.

In the case of `COc1ccc(N2CCN(c3ccc(-c4nc(-c5ccccc5C)no4)cc3[N+](=O)[O-])CC2)cc1`, the survival is 88%.

On to `COc1cc2nc(Nc3cccc(F)c3)nc(N)c2cc1OC`, for which the survival is 89%.

Take `Cc1ccc(S(=O)(=O)NCC(Nc2cccc(Cl)c2)c2ccccc2)cc1` (stereo not drawn): the survival is 68%.

As to `CCN1CCN(c2ncc3c(n2)CCN(Cc2cc(Br)cs2)C3)CC1`, the survival is 1% (active).

As to `COCCCNC(=O)CSc1nc2cc3c(cc2c(=O)n1CCCC(=O)NCc1ccc(OC)cc1)OCO3`, the survival is 70%.

`COc1cccc(Cn2c(CNS(=O)(=O)c3ccc(F)c(Cl)c3)nc3cccnc32)c1`: the survival is 159%.

Turning to `CCc1ccc(NC(=O)N2c3ccccc3Sc3ccccc32)cc1`, the survival is 1% (active).
